Common to all, as to test: DAPPL (digital affinity profiling via proximity ligation, sequencing); 10 mM Tris-HCl pH 7.5, 50 mM NaCl, 1 mM DTT, 4% glycerol, room temperature, 30 min; GST-TFs on glutathione beads, 16-mer random dsDNA library, 0.1% formaldehyde crosslink after washing; high values mean tight binding
Holding throughout (conditions): protein: recombinant; tags: N-terminal GST; dsDNA, one strand shown

The target of test [1] is T1, FLI1 (Homo sapiens, UniProt Q01543 1-452).
T1 sequence: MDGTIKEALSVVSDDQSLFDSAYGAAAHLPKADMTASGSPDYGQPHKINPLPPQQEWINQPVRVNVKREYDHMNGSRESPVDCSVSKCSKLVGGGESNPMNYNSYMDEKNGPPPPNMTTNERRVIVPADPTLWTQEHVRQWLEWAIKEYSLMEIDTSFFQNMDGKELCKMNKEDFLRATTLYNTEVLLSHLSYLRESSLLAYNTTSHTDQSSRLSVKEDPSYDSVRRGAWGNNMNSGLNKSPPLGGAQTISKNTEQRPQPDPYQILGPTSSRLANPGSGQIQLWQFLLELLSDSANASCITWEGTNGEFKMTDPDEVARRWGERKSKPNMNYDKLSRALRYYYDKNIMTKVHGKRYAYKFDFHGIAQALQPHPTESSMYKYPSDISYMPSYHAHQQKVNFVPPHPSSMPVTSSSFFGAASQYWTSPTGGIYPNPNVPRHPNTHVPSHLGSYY
The essentials:
(§1)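 In yeast, human transcription factors were expressed with a GST fusion, then pulled down on glutathione beads and given DNA barcodes. Pooled with a tag-only sample, they were exposed to 200 nmole of a 16-mer random double-stranded DNA library (Tris/NaCl/DTT/glycerol buffer, room temperature, 30 min), washed, crosslinked with 0.1% formaldehyde, proximity-ligated using BsaI/T4 ligase for 1 h at 37 °C, PCR-amplified and read on an Illumina NextSeq500. Each hexamer's frequency of reads for a factor, divided by the matching frequency for the tag-only sample, gives the binding signal.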

The target in test [2] is T2, ELK1 (Homo sapiens, UniProt P19419 1-428).
T2 sequence: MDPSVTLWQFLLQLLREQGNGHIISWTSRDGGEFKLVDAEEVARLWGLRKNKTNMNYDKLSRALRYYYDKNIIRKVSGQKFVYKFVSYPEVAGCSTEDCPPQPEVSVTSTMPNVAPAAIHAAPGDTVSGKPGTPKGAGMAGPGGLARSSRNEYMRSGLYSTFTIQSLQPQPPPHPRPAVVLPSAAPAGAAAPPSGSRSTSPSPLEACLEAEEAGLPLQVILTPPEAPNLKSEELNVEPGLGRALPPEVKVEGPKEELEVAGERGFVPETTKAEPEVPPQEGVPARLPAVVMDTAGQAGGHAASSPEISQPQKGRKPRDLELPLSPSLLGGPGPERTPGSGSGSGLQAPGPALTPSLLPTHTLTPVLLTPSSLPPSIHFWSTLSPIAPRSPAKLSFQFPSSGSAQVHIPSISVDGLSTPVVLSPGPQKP
The essentials: as §1

In test [3] the target is T3, GABPA (Homo sapiens, UniProt Q06546 1-454).
T3 sequence: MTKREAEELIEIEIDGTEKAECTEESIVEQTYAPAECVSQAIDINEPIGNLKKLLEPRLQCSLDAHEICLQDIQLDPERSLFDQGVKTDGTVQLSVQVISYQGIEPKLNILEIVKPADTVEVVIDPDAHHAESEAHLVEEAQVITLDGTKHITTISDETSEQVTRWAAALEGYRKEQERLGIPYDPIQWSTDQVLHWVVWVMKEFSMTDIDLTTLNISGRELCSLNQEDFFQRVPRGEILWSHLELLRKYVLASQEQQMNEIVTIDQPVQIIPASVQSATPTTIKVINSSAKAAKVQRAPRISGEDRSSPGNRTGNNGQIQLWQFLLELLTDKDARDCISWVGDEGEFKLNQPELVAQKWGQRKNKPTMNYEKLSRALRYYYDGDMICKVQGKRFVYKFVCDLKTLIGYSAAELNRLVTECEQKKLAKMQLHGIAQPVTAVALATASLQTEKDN
Summed up: as §1

In test [4] the target is T4, ERG (Homo sapiens, UniProt P11308 1-479).
T4 sequence: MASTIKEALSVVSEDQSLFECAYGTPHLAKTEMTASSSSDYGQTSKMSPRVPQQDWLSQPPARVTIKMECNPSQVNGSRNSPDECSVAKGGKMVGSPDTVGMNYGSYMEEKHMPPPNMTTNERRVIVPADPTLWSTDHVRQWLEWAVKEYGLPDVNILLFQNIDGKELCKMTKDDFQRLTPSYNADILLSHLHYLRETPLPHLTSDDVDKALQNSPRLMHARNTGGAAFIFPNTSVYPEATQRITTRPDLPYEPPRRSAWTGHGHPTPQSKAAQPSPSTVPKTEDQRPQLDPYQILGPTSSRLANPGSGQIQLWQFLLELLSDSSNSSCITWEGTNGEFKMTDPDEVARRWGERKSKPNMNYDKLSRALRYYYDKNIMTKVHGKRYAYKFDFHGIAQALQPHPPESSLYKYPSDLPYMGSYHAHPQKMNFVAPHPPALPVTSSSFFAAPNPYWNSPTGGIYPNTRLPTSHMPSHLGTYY
The essentials: as §1

The target in test [5] is ELF1 (Homo sapiens, UniProt P32519 1-619). Summed up: as §1
The target in test [6] is T5, EHF (Homo sapiens, UniProt Q9NZC4 1-300).
T5 sequence: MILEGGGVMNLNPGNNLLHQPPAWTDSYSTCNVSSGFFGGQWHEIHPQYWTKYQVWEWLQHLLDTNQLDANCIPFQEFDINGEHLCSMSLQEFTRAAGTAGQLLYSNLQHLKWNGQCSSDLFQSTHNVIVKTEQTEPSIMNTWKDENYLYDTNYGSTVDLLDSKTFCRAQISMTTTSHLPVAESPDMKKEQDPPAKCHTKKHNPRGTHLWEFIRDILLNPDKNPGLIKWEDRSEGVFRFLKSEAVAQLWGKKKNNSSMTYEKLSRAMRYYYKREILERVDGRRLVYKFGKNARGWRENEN
Summed up: as §1

Test [7] deals with SPI1 (Homo sapiens, UniProt P17947 1-270). The essentials:
as §1

In test [8] the target is SPIB (Homo sapiens, UniProt Q01892 1-262). Summed up: as §1
The target in test [9] is T6, ELK3 (Homo sapiens, UniProt P41970 1-407).
T6 sequence: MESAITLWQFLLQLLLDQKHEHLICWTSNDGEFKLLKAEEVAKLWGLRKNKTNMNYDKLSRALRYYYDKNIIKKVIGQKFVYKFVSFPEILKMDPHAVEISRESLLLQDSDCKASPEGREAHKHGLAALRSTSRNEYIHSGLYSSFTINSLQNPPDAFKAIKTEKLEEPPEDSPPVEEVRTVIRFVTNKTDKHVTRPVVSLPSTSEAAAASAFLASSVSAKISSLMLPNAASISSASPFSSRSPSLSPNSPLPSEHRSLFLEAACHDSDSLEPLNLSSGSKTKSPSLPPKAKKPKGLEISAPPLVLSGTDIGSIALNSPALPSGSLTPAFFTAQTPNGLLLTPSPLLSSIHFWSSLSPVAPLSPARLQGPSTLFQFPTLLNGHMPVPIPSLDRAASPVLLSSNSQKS
The essentials:
as §1

Chain of SPIB (Q01892 whole entry): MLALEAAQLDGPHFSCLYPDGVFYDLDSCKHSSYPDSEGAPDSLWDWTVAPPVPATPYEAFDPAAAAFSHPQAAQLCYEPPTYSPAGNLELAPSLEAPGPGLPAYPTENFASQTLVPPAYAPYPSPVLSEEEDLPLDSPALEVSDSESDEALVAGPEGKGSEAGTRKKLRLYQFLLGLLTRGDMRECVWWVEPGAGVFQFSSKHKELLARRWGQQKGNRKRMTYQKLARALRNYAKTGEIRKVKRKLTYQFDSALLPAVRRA
Chain of ELF1 (P32519 whole entry): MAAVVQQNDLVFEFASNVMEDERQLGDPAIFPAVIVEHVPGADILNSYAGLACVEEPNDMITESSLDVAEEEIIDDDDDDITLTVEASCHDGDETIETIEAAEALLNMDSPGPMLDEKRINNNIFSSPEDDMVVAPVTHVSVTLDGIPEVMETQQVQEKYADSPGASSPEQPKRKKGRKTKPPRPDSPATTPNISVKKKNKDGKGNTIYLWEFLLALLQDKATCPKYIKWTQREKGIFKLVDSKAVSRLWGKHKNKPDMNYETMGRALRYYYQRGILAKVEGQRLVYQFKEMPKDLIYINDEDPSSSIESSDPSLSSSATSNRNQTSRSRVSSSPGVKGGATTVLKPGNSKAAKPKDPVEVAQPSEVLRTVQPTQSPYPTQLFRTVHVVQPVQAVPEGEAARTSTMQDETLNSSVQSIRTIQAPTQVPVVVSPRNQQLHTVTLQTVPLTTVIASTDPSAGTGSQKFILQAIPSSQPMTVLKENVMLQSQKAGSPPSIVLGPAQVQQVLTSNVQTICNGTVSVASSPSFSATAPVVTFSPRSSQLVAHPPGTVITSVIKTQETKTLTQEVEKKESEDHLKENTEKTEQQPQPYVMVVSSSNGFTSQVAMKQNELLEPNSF

In the case of TACGTA, the binding signal in [1] is 1.41 fold enrichment (6-mer frequency, TF over GST control); in test [2], 1.36 fold enrichment (6-mer frequency, TF over GST control); in test [3] it was 1.31 fold enrichment (6-mer frequency, TF over GST control); in test [4], 1.2 fold enrichment (6-mer frequency, TF over GST control); in [5] it was 1.32 fold enrichment (6-mer frequency, TF over GST control); in [6], 1.41 fold enrichment (6-mer frequency, TF over GST control). For the same sequence, the binding signal in test [7] is 1.35 fold enrichment (6-mer frequency, TF over GST control); in test [8] it was 1.15 fold enrichment (6-mer frequency, TF over GST control); in [9], 1.37 fold enrichment (6-mer frequency, TF over GST control).

Regarding TAAAAC, the binding signal was 1.17 fold enrichment (6-mer frequency, TF over GST control) in test [1]; 1.18 fold enrichment (6-mer frequency, TF over GST control) in test [2]; 1.14 fold enrichment (6-mer frequency, TF over GST control) in test [3]; 1.18 fold enrichment (6-mer frequency, TF over GST control) in test [4]; 1.24 fold enrichment (6-mer frequency, TF over GST control) in [5]; 1.11 fold enrichment (6-mer frequency, TF over GST control) in [6]. The binding signal in test [7] is 1.2 fold enrichment (6-mer frequency, TF over GST control); in test [8], 1.17 fold enrichment (6-mer frequency, TF over GST control); in test [9], 1.19 fold enrichment (6-mer frequency, TF over GST control).

For the sequence CCTCCC, the binding signal was 1.42 fold enrichment (6-mer frequency, TF over GST control) in test [1]; 1.43 fold enrichment (6-mer frequency, TF over GST control) in test [2]; 1.45 fold enrichment (6-mer frequency, TF over GST control) in test [3]; 1.47 fold enrichment (6-mer frequency, TF over GST control) in [4]; 1.54 fold enrichment (6-mer frequency, TF over GST control) in test [5]; 1.57 fold enrichment (6-mer frequency, TF over GST control) in test [6]. For the same sequence, the binding signal in test [7] is 1.48 fold enrichment (6-mer frequency, TF over GST control); in test [8], 1.48 fold enrichment (6-mer frequency, TF over GST control); in test [9], 1.45 fold enrichment (6-mer frequency, TF over GST control).

With CCTTGG, the binding signal in [1] is 1.28 fold enrichment (6-mer frequency, TF over GST control); in test [2] it was 1.41 fold enrichment (6-mer frequency, TF over GST control); in test [3], 1.34 fold enrichment (6-mer frequency, TF over GST control); in test [4], 1.28 fold enrichment (6-mer frequency, TF over GST control); in test [5], 1.28 fold enrichment (6-mer frequency, TF over GST control); in test [6], 1.37 fold enrichment (6-mer frequency, TF over GST control). Moreover, the binding signal in test [7] is 1.24 fold enrichment (6-mer frequency, TF over GST control); in test [8], 1.32 fold enrichment (6-mer frequency, TF over GST control); in [9], 1.4 fold enrichment (6-mer frequency, TF over GST control).

On to AAAACG, for which the binding signal in [1] is 1.13 fold enrichment (6-mer frequency, TF over GST control); in test [2] it was 1.19 fold enrichment (6-mer frequency, TF over GST control); in test [3], 1.14 fold enrichment (6-mer frequency, TF over GST control); in test [4] it was 1.21 fold enrichment (6-mer frequency, TF over GST control); in test [5], 1.16 fold enrichment (6-mer frequency, TF over GST control); in [6] it was 1.17 fold enrichment (6-mer frequency, TF over GST control). The binding signal in test [7] was 1.43 fold enrichment (6-mer frequency, TF over GST control); in test [8], 1.11 fold enrichment (6-mer frequency, TF over GST control); in [9] it was 1.14 fold enrichment (6-mer frequency, TF over GST control).

For the sequence AATCTG, the binding signal was 1.48 fold enrichment (6-mer frequency, TF over GST control) in test [1]; 1.33 fold enrichment (6-mer frequency, TF over GST control) in test [2]; 1.49 fold enrichment (6-mer frequency, TF over GST control) in [3]; 1.46 fold enrichment (6-mer frequency, TF over GST control) in test [4]; 1.48 fold enrichment (6-mer frequency, TF over GST control) in test [5]; 1.31 fold enrichment (6-mer frequency, TF over GST control) in test [6]. Also, the binding signal is 1.42 fold enrichment (6-mer frequency, TF over GST control) in test [7]; 1.51 fold enrichment (6-mer frequency, TF over GST control) in test [8]; 1.34 fold enrichment (6-mer frequency, TF over GST control) in test [9].

Turning to TTTATA, the binding signal in test [1] was 1.32 fold enrichment (6-mer frequency, TF over GST control); in [2] it was 1.27 fold enrichment (6-mer frequency, TF over GST control); in [3], 1.36 fold enrichment (6-mer frequency, TF over GST control); in [4] it was 1.29 fold enrichment (6-mer frequency, TF over GST control); in test [5], 1.23 fold enrichment (6-mer frequency, TF over GST control); in test [6], 1.4 fold enrichment (6-mer frequency, TF over GST control). Besides, the binding signal in [7] is 1.34 fold enrichment (6-mer frequency, TF over GST control); in test [8] it was 1.33 fold enrichment (6-mer frequency, TF over GST control); in test [9], 1.28 fold enrichment (6-mer frequency, TF over GST control).

Turning to GCTTCT, the binding signal in test [1] is 1.41 fold enrichment (6-mer frequency, TF over GST control); in test [2], 1.49 fold enrichment (6-mer frequency, TF over GST control); in test [3] it was 1.53 fold enrichment (6-mer frequency, TF over GST control); in test [4], 1.44 fold enrichment (6-mer frequency, TF over GST control); in test [5], 1.59 fold enrichment (6-mer frequency, TF over GST control); in test [6] it was 1.52 fold enrichment (6-mer frequency, TF over GST control). The binding signal in [7] was 1.43 fold enrichment (6-mer frequency, TF over GST control); in [8], 1.51 fold enrichment (6-mer frequency, TF over GST control); in test [9], 1.61 fold enrichment (6-mer frequency, TF over GST control).

The record behind these values is publication PMC7862700, “An all-to-all approach to the identification of sequence-specific readers for epigenetic DNA modifications on cytosine”.
